In the library only some 1.7% were active in any assay of this set; here they are far more common.
FPR ligand = human FPR ligand, with FPRL1 counter-screen | P21462 | FPR-expressing cells, fluorescent ligand binding, flow cytometry | inhibition, % (test concentration not listed) | 0.74% of 24,000 active | AID 440;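 also: 0% = buffer wells and 100% = receptor blocker peptide wells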
FPRL1 binder = ligands of human FPRL1, also counter-screen for FPR ligands; inhibition, % (concentration not given with the values); AID 441; FPRL1-expressing cells, fluorescent ligand binding inhibition, flow cytometry; 0.3% of 24,000 active; P25090;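 also: 0% = buffer alone and 100% = receptor blocker peptide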
Target sequence (P25090 whole entry, looked up): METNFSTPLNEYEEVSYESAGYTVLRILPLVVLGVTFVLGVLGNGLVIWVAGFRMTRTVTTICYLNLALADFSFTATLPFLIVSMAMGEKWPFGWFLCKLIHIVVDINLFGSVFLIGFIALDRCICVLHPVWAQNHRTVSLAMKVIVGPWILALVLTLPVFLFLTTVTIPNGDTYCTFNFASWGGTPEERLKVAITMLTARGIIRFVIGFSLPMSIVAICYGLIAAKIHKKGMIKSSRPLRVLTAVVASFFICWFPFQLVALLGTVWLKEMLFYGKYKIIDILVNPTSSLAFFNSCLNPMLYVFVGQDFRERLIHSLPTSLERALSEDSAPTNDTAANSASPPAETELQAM
S aureus QS inh = inhibitors of bacterial quorum sensing in S. aureus | S. aureus RN6390 RNAIII-GFP reporter, AIP-induced, flow cytometry 3 h | inhibition, % at 2 µM | 0.3% of 24,000 active | AID 527;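 active = share of bacteria positive for the green fluorescent reporter and its mean brightness both inhibited by 50% or more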;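 also: 0% = AIP-stimulated control and 100% = unstimulated bacteria without AIP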
LNCaP diff act = activators of LNCaP prostate cell differentiation | 0.56% of 24,000 active | side scatter shift, % at 10 µM | flow cytometry side scatter, 4 d;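 active = side scatter shift above 30%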;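 also: androgen-responsive LNCaP prostate cancer cells in charcoal-stripped serum medium; percent of cells past a gate set so DMSO wells show 10% shift; higher shift means more granular cells and more differentiation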
Active calls of the source: *. Rule as the data show it, unless noted: active = inhibition above about 30%; inconclusive = no clear call, values can overlap the other calls; inactive = below that.

Results for Cc1ccsc1C1C2=C(CC(C)(C)CC2=O)Nc2ncnn21 (stereo not drawn) ?
FPR ligand: 36*; FPRL1 binder: 2; S aureus QS inh: -2; LNCaP diff act: 9

What do the screens show for `CCC(NC(=O)Nc1cc(OC)c(OC)c(OC)c1)(C(F)(F)F)C(F)(F)F`?
FPR ligand: 45*; FPRL1 binder: 55*; S aureus QS inh: 0; LNCaP diff act: 12

Results for COc1ccc(-c2cc(C(F)(F)F)nc(N3CCOCC3)n2)cc1OC ?
FPR ligand: -12; FPRL1 binder: 23; S aureus QS inh: 3; LNCaP diff act: 3

What do the screens show for `CC(C)(C)Nc1nc(OCC(F)(F)F)nc(OCC(F)(F)F)n1`?
FPR ligand: -4; FPRL1 binder: 0; S aureus QS inh: 3; LNCaP diff act: 7

Results for CCCN1CCN(C(=O)CN2C(=O)CC(C)(C)S(=O)(=O)c3ccccc32)CC1 ?
FPR ligand: -23; FPRL1 binder: -3; S aureus QS inh: -2; LNCaP diff act: 3

What do the screens show for `COc1ccccc1C1/C(=C(/O)c2ccccc2)C(=O)C(=O)N1CC(C)O` (stereo not drawn)?
FPR ligand: 42*; FPRL1 binder: -3; S aureus QS inh: -1; LNCaP diff act: 6

How did Cc1ccc(S(=O)(=O)c2c(C)nn(C(C)(C)C)c2OC(=O)c2ccc(Br)o2)cc1 do in these assays?
FPR ligand: -4; FPRL1 binder: 10; S aureus QS inh: 52*; LNCaP diff act: 8

Results for N#Cc1c(-c2ccccc2)nc(N2CCCCCC2)[nH]c1=O ?
FPR ligand: 0; FPRL1 binder: -1; S aureus QS inh: -1; LNCaP diff act: 7

What do the screens show for `O=P(c1ccccc1)(c1ccccc1)C(c1ccco1)N1CCOCC1` (stereo not drawn)?
FPR ligand: 1; FPRL1 binder: 0; S aureus QS inh: -1; LNCaP diff act: 9

What do the screens show for `CCOC(=O)Cn1c(=O)oc2cc(S(=O)(=O)N3CCc4ccccc43)ccc21`?
FPR ligand: 2; FPRL1 binder: 4; S aureus QS inh: -3; LNCaP diff act: 8

What do the screens show for `Clc1cccc(-c2nnc3sc(-c4ccccc4)nn23)c1`?
FPR ligand: 2; FPRL1 binder: 5; S aureus QS inh: 2; LNCaP diff act: 32*

How did N#Cc1c(N)n(CCNC(=O)c2cccs2)c2nc3ccccc3nc12 do in these assays?
FPR ligand: -25; FPRL1 binder: -22; S aureus QS inh: -2; LNCaP diff act: 2

How did COc1ccc2cnn(-c3ccccc3)c(=O)c2c1OC do in these assays?
FPR ligand: 36*; FPRL1 binder: 45*; S aureus QS inh: -1; LNCaP diff act: 16

How did O=C(Cc1coc(-c2ccc(F)cc2)n1)NC1CCCCC1 do in these assays?
FPR ligand: -1; FPRL1 binder: -3; S aureus QS inh: -2; LNCaP diff act: 14

What do the screens show for `COc1ccc(-c2cn3cccnc3n2)cc1NC(=O)c1ccc(Br)o1`?
FPR ligand: 3; FPRL1 binder: 10; S aureus QS inh: 0; LNCaP diff act: 7

How did CCc1c(C)sc(NC(=O)c2cc(C)on2)c1C#N do in these assays?
FPR ligand: 6; FPRL1 binder: -3; S aureus QS inh: 90*; LNCaP diff act: 2

How did Cc1ccc(C2C(C(=O)c3sc(C)nc3C)=C(O)C(=O)N2CCN2CCOCC2)o1 (stereo not drawn) do in these assays?
FPR ligand: 35*; FPRL1 binder: 26

How did CCCCN(CC)CCNC(=O)c1cc2c(C)nc3ccccc3c2o1 do in these assays?
FPR ligand: -3; FPRL1 binder: -1; S aureus QS inh: 1; LNCaP diff act: 6

How did CCC(C)(C(=O)NC1CCCC1)N(CC1CCCO1)C(=O)c1ccc2c(c1)OCO2 (stereo not drawn) do in these assays?
FPR ligand: 37*; FPRL1 binder: 2; S aureus QS inh: 0; LNCaP diff act: 4

What do the screens show for `NCCCCCNC(=O)/C=N\O`?
FPR ligand: 6; FPRL1 binder: 7; S aureus QS inh: 1; LNCaP diff act: 6

How did O=C1CN(c2nc3ccccc3n3cnnc23)CC(=O)N1CCc1ccccc1 do in these assays?
FPR ligand: 1; FPRL1 binder: -5; S aureus QS inh: 0; LNCaP diff act: 6

How did COc1ccc(Cl)c(NC(=O)NCCN2CCN(c3ccccc3)CC2)c1 do in these assays?
FPR ligand: 7; FPRL1 binder: 0; S aureus QS inh: 0; LNCaP diff act: 18

How did COc1cccc(-c2nn(C)c3sc(C(=O)Nc4ccc5c(c4)OCCO5)cc23)c1 do in these assays?
FPR ligand: 6; FPRL1 binder: 5; S aureus QS inh: 82*; LNCaP diff act: 24

Results for CC(C)C(NS(=O)(=O)c1cccc2nsnc12)C(=O)N1CCc2ccccc2C1 (stereo not drawn) ?
FPR ligand: 0; FPRL1 binder: -3; S aureus QS inh: -7; LNCaP diff act: 21

What do the screens show for `CCCOc1ccc(/C(O)=C2/C(=O)C(=O)N(CCCn3ccnc3)C2c2cccs2)cc1` (stereo not drawn)?
FPR ligand: 6; FPRL1 binder: 1

Bioassay records: PubChem, NMMLSC
